In all, about 16,000 sequences were measured (“Z-score”: median about -0.37, highest 2% from about 3.1 on). The sample holds the highest values, similar sequences and a random draw of the others, so the mix is not that of the screen.
system: RBM10 RRM1-ZnF-RRM2 (GST-tagged construct); experiment: RNAcompete 7-mer binding Z-score; higher = stronger binding preference
Procedure: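 RNAcompete: 20 pmol GST-tagged RBM10 RNA-binding constructs were incubated with a designed RNA pool of about 241,000 sequences up to 41 nt (1.5 nmol) on glutathione beads for 30 min at 4 °C and washed. Bound RNAs were identified by microarray hybridisation. Each RNA 7-mer is scored by a one-sided Z-score of its enrichment, computed over probes that contain the 7-mer within longer pool sequences.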

| Sequence | RNAcompete 7-mer binding Z-score |
| --- | --- |
| UCGAGGG | 1.93 |
| GGAACGG | 4.03 |
| GUGGGGA | 4.25 |
| GUGGAGG | 4.09 |
| UGGAUGC | 0.778 |
| AGGGCUA | 1.17 |
| GGAGGAG | 2.84 |
| AUGGAGU | 2.24 |
| GAGGAAA | 2.2 |
| GUGGGUG | 3.76 |
| GGGGUCA | 3 |
| ACAGAUU | -0.242 |
| UGGGUAA | 2.38 |
| CAAGUGA | 0.228 |
| AAGGGCU | 1.39 |
| ACGGUGG | 2.73 |
| GUAAAGG | 3.36 |
| AAAUGUA | 0.0859 |
| AAGGUAU | 2.03 |
| GAGGAGG | 2.99 |
| UGAGGCU | 0.315 |
| CUUGGUC | -0.821 |
| GUCUAUA | -0.479 |
| CCGGAGG | 0.876 |

| Sequence | RNAcompete 7-mer binding Z-score |
| --- | --- |
| GUAGGGU | 4.48 |
| AGUGGAU | 2.33 |
| GUAAAAG | 0.767 |
| CGAACGC | -0.256 |
| GCUGGGG | 2.46 |
| AGUGGGA | 4.3 |
| GGAAAUC | 0.931 |
| AUGGGAA | 4.29 |
| GGGUCUG | 0.993 |
| GCAAGGG | 3.28 |
| UACCGAA | -0.428 |
| AGGAUGG | 3.4 |
| GCGGGGA | 3.23 |
| GCAGGGG | 3.15 |
| GAUGGUA | 2.46 |
| ACGGGGG | 3.19 |
| GAGGAAU | 1.71 |
| CGGUUGA | 0.876 |
| CAAUAGG | 1.3 |
| UGCGUGA | 0.381 |
| UCGGGUA | 1.57 |
| AGGAAUG | 2.07 |
| UCGUUCA | -0.508 |
| GAGGUAA | 2.53 |

| Sequence | RNAcompete 7-mer binding Z-score |
| --- | --- |
| AAUCGCU | -0.825 |
| ACACCCU | -0.941 |
| ACGGAAC | 0.785 |
| AGUCCUC | -0.708 |
| CUUUACG | -0.81 |
| CGAGGCG | 1.5 |
| UGGGUGG | 4 |
| CGGGAUA | 1.44 |
| AUGUAAC | -0.147 |
| GGGAGGC | 3.2 |
| GUAGUGA | 1.1 |
| GGGGGGC | 2 |
| AUAGAGA | 0.501 |
| UCCUGUA | -0.795 |
| UAGGGUC | 2.16 |
| UAAAGGG | 2.65 |
| CAGGGGU | 2.91 |
| UAUAGGG | 2.76 |
| GGGGUUG | 3.23 |
| GACUUCA | -0.672 |
| AUUACAC | -0.537 |
| GGAUGGC | 2.46 |
| CAGGGAU | 2.41 |
| GGGGUAU | 2.98 |

| Sequence | RNAcompete 7-mer binding Z-score |
| --- | --- |
| CGGCUGA | -0.0306 |
| GGGUGAC | 2.92 |
| UACCCCG | -0.551 |
| UGGGUGA | 3.5 |
| AGGGAGG | 3.18 |
| CGAACUC | -0.719 |
| GGGAAAG | 4.49 |
| AACAGGC | 1.62 |
| AGGGUCU | 0.559 |
| UUUCACU | -0.704 |
| CCUACGG | -0.446 |
| CGUGGAA | 1.29 |
| CGUGGGG | 3.57 |
| CCGUUUU | -1.01 |
| UCCUGAC | -0.788 |
| UUCGGCU | -0.61 |
| CUAGGGA | 1.6 |
| UCGGGUG | 1.96 |
| AAGUUAC | -0.289 |
| GGGAGCC | 0.891 |
| UGUAACU | -0.358 |
| GAAGGUC | 1.25 |
| CGUAGGG | 2.3 |
| AAUGGGU | 4.1 |

| Sequence | RNAcompete 7-mer binding Z-score |
| --- | --- |
| AGGGACU | 1.09 |
| UGGGGAG | 3.37 |
| CCCUCAG | -0.81 |
| GGCAUGA | 0.876 |
| GGGGAGA | 2.53 |
| AUGGGGA | 4.23 |
| GGGUAAG | 3.97 |
| GGGGGCA | 2.33 |
| AAUGGAA | 3.27 |
| ACAGGGG | 3.19 |
| UGGAAGG | 3.68 |
| CGGAAAA | 0.854 |
| ACCGUAG | -0.147 |
| UAUUGCG | -0.278 |
| CCGAUUG | -0.606 |
| GCUUUAA | -0.726 |
| CAAAGAU | -0.282 |
| GUAGGGG | 4.66 |
| GAACGGU | 1.56 |
| CUAAGGA | 0.286 |
| GGGGGUG | 3.43 |
| AGGGGGC | 1.4 |
| UAAUACA | -0.391 |
| UCCCGUU | -0.799 |

| Sequence | RNAcompete 7-mer binding Z-score |
| --- | --- |
| AACCUAA | -0.734 |
| AUAAUCU | -0.65 |
| GAGGGAC | 2.02 |
| AGCUCAG | -0.486 |
| CUCCGAC | -0.664 |
| GUGACGA | 0.68 |
| UAGGAAA | 1.6 |
| CAAAGGU | 1.62 |
| UGGAAAG | 2.78 |
| GGGGGGA | 2.69 |
| CUGACGG | 0.243 |
| UUUGAUC | -0.719 |
| GAAGGCU | 0.581 |
| GCGGGAA | 2.5 |
| GUUGGGA | 3.05 |
| GAAGGUU | 2.96 |
| GCGGGUG | 2.75 |
| GCAGGGA | 2.94 |
| GUACCCC | -0.242 |
| UUCUUAU | -0.744 |
| UGAGGCA | 1.31 |
| UAACUAC | -0.551 |
| CACAGGG | 2.49 |
| CGCCUCA | -0.748 |

| Sequence | RNAcompete 7-mer binding Z-score |
| --- | --- |
| UCAGGGA | 2.05 |
| GGUUGGU | 1.94 |
| UAGGGCU | 1.3 |
| UGGGUGU | 2.62 |
| UGUGGGU | 2.9 |
| ACACAUG | -0.0962 |
| UUGGGGA | 2.27 |
| AGAUGGU | 1.63 |
| UUCCAGA | -0.519 |
| UUUGAUG | -0.358 |
| UAAGGGA | 3.09 |
| GUUGGGG | 3.69 |
| CGGGAGG | 2.96 |
| UGGCGGG | 3.19 |
| GGAGGUA | 3.82 |
| GUCCUGC | -0.606 |
| UGAGCAU | -0.0634 |
| UCAACCC | -0.752 |
| GGUAAUU | 0.789 |
| ACAUCAG | -0.191 |
| UAGGGAC | 2.24 |
| AGAGGGG | 1.94 |
| CAUGCUU | -0.861 |
| UAGGAGC | 1.74 |

| Sequence | RNAcompete 7-mer binding Z-score |
| --- | --- |
| AGGUGGA | 3 |
| GACGGGG | 2.79 |
| GGGGUGC | 2.58 |
| AGGGAAG | 4.36 |
| UUUGACG | -0.551 |
| UUGGGUC | 1.03 |
| GAGCGAG | 3.3 |
| UAGAGGU | 1.68 |
| GAAGGGA | 4.75 |
| GAGCCCC | -0.581 |
| GCAUCGA | -0.22 |
| GUAGUCU | -0.256 |
| GGGAGCG | 3.23 |
| UAAUGGG | 2.89 |
| AAGGAGA | 3.18 |
| UCAGAGU | 0.0786 |
| AUAAGAA | 0.177 |
| GAUGGGC | 2.09 |
| GUCGAGG | 1.9 |
| ACUUUGG | -0.351 |
| AUAGACA | 0.0532 |
| GCGGGGU | 3.77 |
| CAAGGAU | 1.42 |
| UAUCUAC | -0.548 |

| Sequence | RNAcompete 7-mer binding Z-score |
| --- | --- |
| CAAGGGA | 2.5 |
| UUGGAAU | 0.57 |
| CGGGAUG | 2.31 |
| ACGGGAC | 2.19 |
| AGUGGGU | 3.35 |
| GCUUGUG | -0.479 |
| UGACGCA | -0.107 |
| UCAUGGG | 1.19 |
| CUAAUGC | -0.795 |
| GGGGUUA | 3.07 |
| CGGUAAG | 1.52 |
| GUCAGGG | 1.81 |
| GGGAUGC | 2.65 |
| GGUGGGU | 3.47 |
| GUGUGGG | 3.75 |
| GGUCAGC | 0.716 |
| ACUAACG | -0.409 |
| AUCGCAA | -0.388 |
| AACAAAG | 0.355 |
| UAUCAAU | -0.46 |
| GUAUGGG | 4.06 |
| UUCCCUG | -0.737 |
| ACGCUUU | -0.865 |
| UGGGCGG | 3.38 |

| Sequence | RNAcompete 7-mer binding Z-score |
| --- | --- |
| CGACGGG | 2.14 |
| UAGUCCA | -0.683 |
| GAGGGAA | 3.6 |
| AGAGUGG | 2.77 |
| GUGGGGU | 4.45 |
| UCGGUUG | 0.286 |
| AGGUUUC | 0.184 |
| UUUGUCC | -0.85 |
| CGGGAAC | 1.5 |
| GGAGAGG | 3.28 |
| GUUACUC | -0.581 |
| AUUGUGA | 0.108 |
| CGAAAGG | 1.98 |
| GGGUUGG | 4.05 |
| GCGUGUG | 0.618 |
| UGCAACC | -0.504 |
| UGGGAUU | 1.63 |
| GUGGUAG | 2.26 |

Source: the supplement of paper PMC5499739
